Screens as filed in PubChem.
Rows were chosen to be rich in hits. Some 3.5% of all compounds tested hit in one or more screens of this group.
MITF primary: blocks human microphthalmia-associated transcription factor; inhibition, % at 2.6 µM; O75030; AID 1259374; 0.91% of 650,000 active; AlphaScreen MITF homodimerization, bead proximity signal; in the data active = inhibition above about 50%
FBW7 act: human FBW7 E3 ligase activation, primary screen. Q969H0. AlphaScreen FBW7–phospho-cyclin E peptide binding, activator screen. normalized activity (activation), % at 26.1 µM. 0.13% of 650,000 active. AID 1259310; in the data active = normalized activity above about 1.9%;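 also: purified mutant Fbw7 with reduced substrate affinity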
Target sequence (Q969H0 whole entry, looked up): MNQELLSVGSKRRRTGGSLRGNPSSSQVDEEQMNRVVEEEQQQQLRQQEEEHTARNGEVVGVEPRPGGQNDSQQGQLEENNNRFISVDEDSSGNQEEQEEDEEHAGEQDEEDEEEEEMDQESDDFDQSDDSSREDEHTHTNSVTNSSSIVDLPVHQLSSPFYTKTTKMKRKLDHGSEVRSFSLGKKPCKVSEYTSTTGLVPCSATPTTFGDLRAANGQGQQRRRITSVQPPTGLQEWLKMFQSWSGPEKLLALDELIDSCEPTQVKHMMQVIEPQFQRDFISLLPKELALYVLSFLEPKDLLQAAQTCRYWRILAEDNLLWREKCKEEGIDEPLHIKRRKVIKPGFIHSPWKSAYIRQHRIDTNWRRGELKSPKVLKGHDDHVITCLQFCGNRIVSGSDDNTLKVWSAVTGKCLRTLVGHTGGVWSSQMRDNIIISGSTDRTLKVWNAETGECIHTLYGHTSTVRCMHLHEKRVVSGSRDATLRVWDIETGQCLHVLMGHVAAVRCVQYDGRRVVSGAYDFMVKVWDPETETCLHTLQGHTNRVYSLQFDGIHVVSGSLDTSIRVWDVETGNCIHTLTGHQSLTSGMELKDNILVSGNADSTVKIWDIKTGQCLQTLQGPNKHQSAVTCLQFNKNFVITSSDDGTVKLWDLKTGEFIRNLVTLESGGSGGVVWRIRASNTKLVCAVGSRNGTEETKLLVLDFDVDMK
GPR151 ag: human GPR151 activation; AID 1508602; Q8TDV0; 1% of 650,000 active; activation, % at 11.2 µM; PathHunter beta-arrestin GPR151 cells, luminescence; in the data active = activation above about 4.9%
TEAD-YAP inh: TEAD-YAP interaction inhibition. 1.4% of 640,000 active. HEK-TIYL cells, TEAD-Gal4/YAP UAS-luciferase luminescence. inhibition, % at 9.12 µM; in the data active = inhibition above about 32%
MITF confirm: confirmation of human MITF inhibitors; shares compounds with MITF primary; AlphaScreen MITF homodimerization, biotin/His-MITF beads; inhibition, % at 2.6 µM; 16% of 4,700 active; AID 1259372;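 active = inhibition above a cutoff derived from the DMSO control wells, cut at about 28% in these data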;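 also: inhibitors lower the bead chemiluminescence by keeping MITF from dimerizing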
AlphaScreen DR: AlphaScreen optical interference, dose response counter-screen; shares compounds with MITF primary; AlphaScreen optical interference counterscreen, cell-free; IC50, µM; 6% of 480 active; AID 1259373; call rule not given here
AlphaScreen intf2: optically interferes with AlphaScreen signal; shares compounds with MITF primary; 7.6% of 4,700 active; inhibition, % at 2.6 µM; LysRS AlphaScreen counterscreen, signal interference, triplicate;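 active = inhibition above a cutoff derived from the DMSO control wells, cut at about 30% in these data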
Numbers stand for hits; . = inactive; / = no result shown.

SMILES	MITF primary	FBW7 act	GPR151 ag	TEAD-YAP inh	MITF confirm	AlphaScreen intf2	others
CC(=O)c1cccc(OCC(O)CNCc2cccc(C(F)(F)F)c2)c1 (stereo not drawn)	57	.	.	.	.	.
CCN1CCN(CCOc2ccc(I)cc2)CC1	63.8	.	.	.	.	.
Cc1cc(C)cc(NC(=O)COC(=O)c2cc[n+]([O-])cc2)c1	.	.	.	.	/	/
O=C(NCc1cnn(-c2ccccc2)n1)C1CC(Cc2ccc3c(c2)OCO3)=NO1 (stereo not drawn)	.	.	.	.	/	/
Cc1ccc(C(C)C)c(OCCN(C)C)c1	54	.	.	.	.	.
CC(=O)OC(C#CCN1CCOCC1)(C(C)C)C(C)C	.	.	.	.	/	/
c1nc(Nc2ccc(N3CCOCC3)cc2)c2[nH]c(NCCN3CCOCC3)nc2n1	.	.	.	.	/	/
Cc1ccc(N=C2NC(=O)CC(C(=O)Nc3ccc(Cl)cc3)S2)cc1C (stereo not drawn)	78	.	.	.	.	.
Cc1ccc(C(=O)N/C(=C\c2ccc(F)cc2)C(=O)NCCCn2ccnc2)cc1	.	.	.	.	/	/
CC1CN=C(N(C)C(=O)Nc2cccc(Cl)c2)S1 (stereo not drawn)	.	.	.	.	/	/
Nc1nccc(N2CCN(C(=O)Nc3cccc(C(=O)NC4CC4)c3)CC2)n1	.	.	.	.	/	/
COCCNC(=O)c1oc2ccc3c(c2c1C)C(=O)CC1(CCCCC1)O3	.	.	.	.	/	/
COCCCNCCCCOc1ccc(Cl)c(Cl)c1	.	.	.	.	/	/
CC(C)CC1c2[nH]c3ccccc3c2CCN1C(=O)Cn1cncn1 (stereo not drawn)	.	.	.	.	/	/
COc1ccccc1C(=O)NCCNc1cc(-n2cccn2)ncn1	.	.	.	.	/	/
CCC(C)NCCOCCOc1ccc(C)cc1OC (stereo not drawn)	54	.	.	.	.	.
CCOC(=O)N1CCN(c2nnnn2-c2ccccc2)CC1	.	.	.	.	/	/
Cc1ncc(CO)c(/C=N/NC(=O)c2ccc([N+](=O)[O-])cc2Cl)c1O	67	.	.	.	.	96
COc1ccc(CCCC(=O)N/N=C\c2ccco2)cc1	.	.	.	.	/	/
COC(=O)c1ccc(C)c(NS(=O)(=O)c2ccc(OC)c(OC)c2)c1	.	.	.	.	/	/
CCCOc1cccc(OCCN2CCN(CC)CC2)c1	79.3	.	.	.	.	.
O=C1N[C@H](Cc2ccccc2)C(=O)N2CCN(C(=O)c3cccc(Cl)c3)C[C@H]12	.	.	.	.	/	/
N#CC1=C(O)Cn2c1nc1ccc(Br)cc1c2=O	.	.	.	.	/	/
COc1ccc(CN2CCC(N3CC(C)OC(C)C3)CC2)cc1 (stereo not drawn)	87	.	.	.	.	.
COC(=O)CCN1CCN(S(=O)(=O)c2ccccc2Br)CC1	85	.	.	.	.	.
SMILES	MITF primary	FBW7 act	GPR151 ag	TEAD-YAP inh	MITF confirm	AlphaScreen intf2	others
CC1CC(=O)CCN1C(=O)c1ccccc1 (stereo not drawn)	.	.	.	.	/	/
CCOC(=O)c1c(N)n(CCCN2CCOCC2)c2nc3ccccc3nc12	55.4	.	.	.	.	.
Cc1cccn2cc(CN3CCCc4ccccc43)nc12	55	.	.	.	.	.
CC1CCCCC1NCc1ccc([N+](=O)[O-])cc1 (stereo not drawn)	75	.	.	.	.	.
COc1ccc(/C=N/NC(=O)CNc2ccc3ccccc3c2)cc1Cl	.	.	.	.	/	/
Nc1ccc(C(=O)N/N=C2\CCCc3ccccc32)cc1	.	.	.	.	/	/
CCN1CCN(CCCOc2ccc3ccccc3c2Br)CC1	61	.	.	.	.	.
OC(COCc1ccc(Cl)cc1)CN1CCN(CC2CCCO2)CC1 (stereo not drawn)	68	.	.	.	.	.
O=C(NCc1ccccn1)C1CCN(S(=O)(=O)N2CCC3(CC2)OCCO3)CC1	52	.	.	.	.	.
COc1ccccc1C(NC(=O)c1cnccn1)c1nccn1C (stereo not drawn)	.	.	.	.	/	/
Cc1ccc(OCCN(C)C)c([N+](=O)[O-])c1	51	.	.	.	.	.
Nc1ccc(NCCO)c(N)c1	57	.	.	.	52	.	AlphaScreen DR=.
C/C(=N\N=c1/sc2ccccc2n1C)c1ccc(N2CCOCC2)cc1	.	.	.	.	/	/
O=C(CNCCOCCO)N1c2ccccc2Sc2ccccc21	74	.	.	.	.	.
COc1ccc(/C(C)=N/NC(=O)c2cccc(F)c2)cc1OC	.	.	.	.	/	/
Cc1ccc(NCc2ccc(O)c3ncccc23)cc1	53	.	.	.	105	100
O=C(NC1c2ccccc2-c2ccccc21)c1ccccc1	.	.	.	.	/	/
O=C(CNCc1ccccc1Cl)Nc1ccccc1N1CCCCC1	62	.	.	.	.	.
CC1CC(C)(C)N(C(=O)CN2CCN(C)CC2)c2ccccc21 (stereo not drawn)	80.6	.	.	.	.	.
CCn1nnc2c(Nc3cccc(C)c3)ncnc21	.	.	.	.	/	/
CCN(CC)c1ccc(C2NC(=O)NC(C)=C2C(=O)OCC(F)(F)C(F)(F)F)cc1 (stereo not drawn)	.	.	.	.	/	/
CC1CN(Cc2ccccc2Br)CC(C)O1 (stereo not drawn)	67	.	.	.	.	.
COc1cc(OC)nc(Oc2cccnc2C(=O)NNc2ccccc2)n1	54	.	.	.	36	70
O=c1oc2c(Br)cc(Br)cc2c(=O)n1-c1ccc(F)cc1	.	.	.	.	/	/
Cc1cc(C(=O)Nc2ccc3c(c2)OCO3)on1	.	.	.	.	/	/
SMILES	MITF primary	FBW7 act	GPR151 ag	TEAD-YAP inh	MITF confirm	AlphaScreen intf2	others
C=CCn1c(=NC(=O)c2cccc(N3C(=O)CCC3=O)c2)sc2cc(Cl)ccc21	.	.	.	.	/	/
Cc1cc(C)c(C#N)c(SCC(=O)NCC(C)C)n1	.	.	.	.	/	/
COc1cc(OC)c(OC)cc1CN1CCN(Cc2cc(OC)c(OC)cc2Br)CC1	72	.	.	.	.	.
C/C=C/c1ccc(OCC(O)CN2CCN(Cc3ccc4c(c3)OCO4)CC2)c(OC)c1 (stereo not drawn)	64	.	.	.	.	.
CC(C)CNC(=O)C(=O)NCC1OCCCN1S(=O)(=O)c1ccc(Cl)cc1 (stereo not drawn)	64.5	.	.	.	.	.
c1ccc(C2CCC(N3CCN(C4CCCCCC4)CC3)CC2)cc1 (stereo not drawn)	62.9	.	.	.	.	.
O=[N+]([O-])c1ccc(N2CCN(CCOCCO)CC2)c([N+](=O)[O-])c1	56	.	.	.	.	.
CN1CCN(CCOCCOc2cccc(Cl)c2Cl)CC1	51	.	.	.	.	.
